# Screens: PubChem BioAssay, National Center for Advancing Translational Sciences (NCATS)
# The list is not random: actives were taken first. Their share in the collection is about 21%.
# Pf growth 96h = Primary qHTS for delayed death inhibitors of the malarial parasite plastid, 96 hour incubation; Potency, µM (series often up to 28.7 µM), inactives show top-dose activity change, negative = inhibition, actives largely listed as inhibitors; P. falciparum luciferase reporter growth, 96 h; 320,000 tested, 6.9% active; also: potency is read from the fitted curve at half-maximal effect; % is scaled to controls: 0 for no effect and ±100 for the full control effect
#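 Compounds incubated with erythrocytes infected by luciferase-expressing P. falciparum (2% hematocrit, 0.05% parasitemia final) for 96 hours, 37 C in 5% CO2. Growth inhibition scored as decreased luciferase luminescence.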
# Cycloheximide cs = Cycloheximide Counterscreen for Small Molecule Inhibitors of Shiga Toxin; cell reporter, cycloheximide protein synthesis inhibition counterscreen; max response, %; 300,000 tested, 12% active; in the data active = max response mostly above about 13%, no sharp cut-off; inactive = mostly below about 14%; also: read at 38.3 µM for the half of the compounds with a filed dose; 0% is about no effect
# Pf growth 48h = Primary qHTS for delayed death inhibitors of the malarial parasite plastid, 48 hour incubation. 310,000 tested, 5.9% active. AID 504832, 2011. P. falciparum luciferase growth in erythrocytes, 48 h. Potency, µM (series often up to 28.7 µM), for inactives: at the top dose activity change, negative = inhibition, hits mostly inhibitors; also: potency is read from the fitted curve at half-maximal effect; % is scaled to controls: 0 for no effect and ±100 for the full control effect
#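 Growth was read as firefly luciferase luminescence after a 48 h, 37 C, 5% CO2 exposure of compounds to reporter-bearing P. falciparum cultures (0.1% parasitemia, 2% hematocrit final) in Albumax-supplemented RPMI 1640.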
# AMA1-RON2 inh = qHTS for Inhibitors of AMA1-RON; Towards Development of Antimalarial Drug Lead: Primary Screen. Plasmodium falciparum AMA1 (3D7) - RON2 peptide interaction. AlphaScreen AMA1-biotinylated RON2 peptide binding. Potency, µM (top dose mostly 58.2 µM), inactives show top-dose activity change, negative = inhibition, actives largely listed as inhibitors. 360,000 tested, 0.2% active. AID 720542, 2013;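 also: potency is read from the fitted curve at half-maximal effect; 0% = vehicle wells and -100% = peptide control; nearly all actives have a fitted effect of over 45% in size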
#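 AMA1 (3D7) with his tag at 25 nM final met compounds first, then biotinylated RON2 peptide at 25 nM; detection used donor plus acceptor beads, 10 µg/mL apiece, read by AlphaScreen after 30 min at room temperature.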
# HCV inh = qHTS Assay for Inhibitors of Hepatitis C Virus (HCV). AID 651820, 2012. Huh7.5.1 HCVcc-Cre infection, luciferase reporter, 44 h. Potency, µM (doses to about 41.8 µM), inactives show at the top dose activity change, negative = inhibition, hits mostly inhibitors. 340,000 tested, 3.4% active; also: potency is read from the fitted curve at half-maximal effect; % is scaled to controls: 0 for no effect and ±100 for the full control effect
#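 Cells seeded at 1,000/well and cultured 4 h, then compounds added followed by HCVcc-Cre virus (~0.5 moi). After 44 h further culture, luciferase substrate was added, plates held 15 min at room temperature, and luminescence read for 15 sec.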
# Shiga inhibitor = A qHTS for Small Molecule Inhibitors of Shiga Toxin | AID 2315, 2010 | inhibition, % at 38.7 µM | Vero cells, Shiga toxin protein synthesis inhibition reporter | 290,000 tested, 9.2% active; in the data active = inhibition mostly above about 28%, no sharp cut-off; inactive = mostly below about 43%; also: 0% is about no effect
# Numbers without * were called inactive; ? = inconclusive; · = no result shown; [ ] = dose if it differs, or a comment. Unless noted, calls follow the shape of the dose curve; as a rule, active = well fitted curve in the direction sought with a large enough effect; inconclusive = small, poorly fitted or top-dose-only effect, or another doubt; inactive = no such curve, though single readings can be large; an effect the other way counts as inactive or inconclusive.
SMILES,Pf growth 96h,Cycloheximide cs,Pf growth 48h,AMA1-RON2 inh,HCV inh,Shiga inhibitor
COc1ccc(N2CC(C)Cn3c2nc2c3c(=O)n(CCc3ccccc3)c(=O)n2C)cc1 (centres undefined),-9%,-3,?,-13%,13%,-6
CC(=O)C(Sc1nn(C)c(=S)s1)C(=O)Nc1ccccc1 (centres undefined),?,51*,120%,-1%,15%,113*
COCC(C)NC(=O)c1noc2c1CCc1cc(OC)ccc1-2 (centres undefined),2%,33*,144%,9%,-19%,83*
CCCSc1cc(N2CCOCC2)nc(-c2ccccc2Cl)n1,12µM*,11,·,14%,-44%,-14
Cc1ccccc1CN1C(=O)CS/C1=N/N=C/c1ccco1,?,-1,?,0%,?,-12
CC(C)OCCCNC(=O)C(NS(=O)(=O)c1ccc2c(c1)c(=O)n(C)c(=O)n2C)c1ccccc1 (centres undefined),-17%,7,?,·,·,-2
Cn1cnnc1SCC(=O)c1ccc2c(c1)OCCO2,62%,14,·,12%,5%,49*
COC(=O)c1ccc(NC(=O)c2cccc(C)c2)cc1,?,19*,106%,1%,2%,37
COc1ccc(/C=C/C(=O)OCC(=O)NC2CCCCCC2)cc1,·,·,·,-4%,·,·
NC(=O)N[C@@H](Cc1c[nH]c2ccccc12)C(=O)OCC(=O)N1CCCCC1,68%,-2,12µM*,-9%,2%,-4
COC(=O)[C@@]12CCCN1[C@H](c1ccc(-c3cccc(Cl)c3)cc1)[C@H]1C(=O)N(C)C(=O)[C@H]12,13µM*,·,6.6µM*,-15%,?,·
CN(C(=O)c1cc(COc2ccc(F)c(F)c2)on1)C1CCOC1 (centres undefined),-19%,31*,19%,-10%,15%,33
CCC(CC)C(=O)Nc1c2c(nn1-c1ccc(OC)cc1)CS(=O)C2 (centres undefined),0.033µM*,-4,·,0%,7%,-3
O=[N+]([O-])c1cccc(CN2CC=C(c3ccc(F)cc3)CC2)c1,10µM*,1,-6%,-24%,-16%,-4
O=c1c2c(nc3n1CCS3)c1cc(F)ccc1n2Cc1cc(=O)n2cc(Cl)ccc2n1,1.9µM*,-4,?,-15%,-22%,13
O=C(Cc1cccc(NC(=O)C2CCCN(C(=O)C3CC3)C2)c1)Nc1cccc(C(=O)N2CCCCC2)c1 (centres undefined),·,·,·,0%,?,·
C[C@@H]1Cc2c(O)c(O)cc(O)c2C(=O)O1,27%,3,?,?,-7%,-7
CCOC(=O)[C@]12CCCC=C1N(Cc1cccc3ccccc13)C(=O)[C@H](CC(=O)NCCCCc1ccccc1)C2,·,·,·,-4%,·,·
CCOC(=O)C1=CCN(S(=O)(=O)c2ccccc2F)C1c1ccc(Cl)c(Cl)c1 (centres undefined),·,·,·,2%,·,·
O=C(CCCCC(=O)Nc1ccccc1)Nc1ccccc1,-1%,-2,9%,3%,5%,·
Cc1csc2cc(-c3cccc([N+](=O)[O-])c3)c(-c3cccc([N+](=O)[O-])c3)c[n+]12,0.47µM*,-2,1µM*,19%,-1%,6
CC1CCN(C(=O)C2CCC(=O)N(Cc3ccc(Cl)cc3)C2)CC1 (centres undefined),-21%,-3,-6%,1%,3%,-4
COc1cccc(NC(=S)NCc2cccs2)c1,313%,3,40%,-5%[2.32 µM],-15%,43*
C/C(=N\NC(=O)c1cccc(S(=O)(=O)N2CCCC2)c1)c1cccs1,3%,19*,20%,19%,9%,50*
CCOc1ncccc1C(=O)N=c1sccn1C,13%,-1,23%,4%,5%,4
SMILES,Pf growth 96h,Cycloheximide cs,Pf growth 48h,AMA1-RON2 inh,HCV inh,Shiga inhibitor
Cn1c(=O)c(=O)n(C)c2cc(S(=O)(=O)N3CC(=O)N(CCc4ccccc4)C(=O)C3)ccc21,2%,0,11%,6%,11%,-8
COc1ccc(-c2cc(=Nc3c(C)n(C)n(-c4ccccc4)c3=O)c3ccccc3o2)cc1,0%,41*,331%,-2%,?,48*
COc1ccc(-c2csc(N3CCN(S(=O)(=O)c4ccc5c(c4)NC(=O)CO5)CC3)n2)cc1,12µM*,-4,8.3µM*,3%,?,-3
Cc1ccc(C(NC(=O)c2ccccc2)C(Cl)Cl)cc1 (centres undefined),4.1µM*,9,?,-3%,?,1
CN(C)CCCNc1ncnc2sc(-c3ccccc3)cc12,?,-3,?,?,?,-11
Cc1ccc(C(=O)NC(=S)N(C)C2CCCCC2)cc1,?,50*,-24%,92%,10%,126*
O=S(=O)(c1ccccc1)[C@@]1(c2ccc(Br)cc2)C[C@@H]2ON=C(c3ccccc3)[C@@H]2C1,?,·,?,-1%,10µM*,·
C(=N\Nc1nc2ccccc2[nH]1)/c1ccncc1,0%,33*,?,3%,-20%,69*
COc1ccc(CCNC(=O)[C@H](C)N2C(=O)N3CCc4c([nH]c5ccccc45)[C@@]3(C)C2=O)cc1OC,-5%,7,?,-11%,1µM*,17
O=C(O[C@@H]1OC2COC(=O)c3cc(O)c(O)c(O)c3-c3c(cc(O)c(O)c3O)C(=O)O[C@@H]([C@H]1O)[C@@H]2O)c1cc(O)c(O)c(O)c1,-102%,-2,-11%,2.5µM*,?,-12
OC[C@@H]1CN(Cc2ccco2)C[C@H](n2cnc3c(NC4CC4)ncnc32)O1,·,·,·,3%,·,·
O=C(NCCN1CCCC1)c1cccc(Cl)c1,38%,-2,8%,0%,13%,-6
COC(=O)c1ccc(-c2ncc[nH]2)cc1,48%,24*,14%,18%,21%,23
Cc1cccc(CCNC(=O)CCNS(=O)(=O)c2cc(Br)cnc2N)c1,?,-3,?,-11%,-3%,-11
O=C(CSc1ccc([N+](=O)[O-])cn1)Nc1ccccc1N1CCOCC1,4%,-1,?,0%,4%,19
CCOc1ccccc1CNC(=O)C1CCCN(c2nc3ccccc3o2)C1 (centres undefined),3.7µM*,1,12%,·,·,-6
FC(F)Sc1ccc(NC(=S)NCC2CCCCC2)cc1,-105%,14,·,57%,32µM*,92
CC(=O)c1cccc(OCc2cc(C(=O)N3CC4C[C@@H]5CC3C[C@H](C4)C5)no2)c1,16%,29*,?,5%,?,36
CS(=O)(=O)N(CC(=O)NCCSCc1ccccc1Cl)c1ccc(F)cc1,-10%,2,9%,1%,-4%,-10
CCOc1cccc(C(=O)NC(=S)Nc2cccc(C)c2)c1,?,9,46%,16%,6%,65*
Cc1cccc(C)c1OCC(=O)Nc1cc(Cl)ccc1-n1cncn1,13µM*,·,13µM*,-3%,?,·
